Data reported in the supplement of paper PMC11006884.
About 6,500 targets were measured; listed, in parts, are those with a hit and a random draw of the rest. About 2% of all pairs of compound and target were hits.

Compound: COC(=O)C#Cc1ccccc1 [methyl 3-phenylpropiolate]
Test: log2 ratio of iodoacetamide-alkyne labeling of the cysteine site, DMSO over compound (competition); higher = stronger covalent engagement of the cysteine by the compound, active = 1 or more
Details: 500 µM; treatment time 1 h; system: HEK293T cell lysate
In short: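 HEK293T lysate at 2 mg/mL was treated with vehicle or electrophile (500 µM) for 1 h at ambient temperature, then labelled with iodoacetamide alkyne (1 h), clicked to sCIP-TMT reagents, pooled, digested with trypsin overnight at 37 °C, enriched on streptavidin and eluted with acid. Peptides were analysed by Orbitrap Eclipse LC-MS/MS with FAIMS and quantified in FragPipe, using duplicate channels and three replicates, with cysteines quantified in only one replicate excluded. The log2 competition ratio for each cysteine is the mean control-channel reporter intensity divided by the mean compound-channel reporter intensity.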

Sequence of UniProt Q86VP6 (Q86VP6 whole entry, looked up): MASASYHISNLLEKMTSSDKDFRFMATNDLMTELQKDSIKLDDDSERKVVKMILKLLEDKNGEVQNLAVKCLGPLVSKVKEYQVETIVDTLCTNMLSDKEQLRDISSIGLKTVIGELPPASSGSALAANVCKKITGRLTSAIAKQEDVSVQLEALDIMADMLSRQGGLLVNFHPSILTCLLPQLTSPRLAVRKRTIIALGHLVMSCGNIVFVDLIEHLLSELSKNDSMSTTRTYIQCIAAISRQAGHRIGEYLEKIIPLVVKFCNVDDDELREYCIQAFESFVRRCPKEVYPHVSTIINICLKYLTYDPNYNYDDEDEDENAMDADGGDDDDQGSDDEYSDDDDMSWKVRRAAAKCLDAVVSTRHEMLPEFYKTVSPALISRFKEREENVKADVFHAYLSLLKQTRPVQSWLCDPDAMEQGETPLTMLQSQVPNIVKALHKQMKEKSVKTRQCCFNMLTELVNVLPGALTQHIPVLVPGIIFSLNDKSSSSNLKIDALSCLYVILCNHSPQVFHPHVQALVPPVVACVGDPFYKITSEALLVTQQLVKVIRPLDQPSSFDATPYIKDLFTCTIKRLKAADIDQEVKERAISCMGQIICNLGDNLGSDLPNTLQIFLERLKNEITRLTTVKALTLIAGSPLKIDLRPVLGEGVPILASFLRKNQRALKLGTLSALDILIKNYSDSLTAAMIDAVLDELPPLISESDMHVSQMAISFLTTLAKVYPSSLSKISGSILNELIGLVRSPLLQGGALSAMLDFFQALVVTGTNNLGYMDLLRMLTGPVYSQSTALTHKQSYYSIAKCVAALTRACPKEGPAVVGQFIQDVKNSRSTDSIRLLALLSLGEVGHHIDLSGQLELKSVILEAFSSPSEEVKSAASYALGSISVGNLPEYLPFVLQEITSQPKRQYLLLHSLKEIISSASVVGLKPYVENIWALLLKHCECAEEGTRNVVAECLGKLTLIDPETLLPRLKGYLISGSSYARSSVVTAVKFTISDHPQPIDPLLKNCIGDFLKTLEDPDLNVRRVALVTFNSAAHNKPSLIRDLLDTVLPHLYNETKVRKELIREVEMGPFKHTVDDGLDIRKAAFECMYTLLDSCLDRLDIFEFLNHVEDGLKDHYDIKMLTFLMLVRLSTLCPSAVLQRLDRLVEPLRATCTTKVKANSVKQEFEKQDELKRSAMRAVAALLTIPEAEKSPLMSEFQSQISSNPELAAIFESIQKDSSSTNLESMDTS
Sequence of UniProt Q8IVM0 (Q8IVM0 whole entry, looked up): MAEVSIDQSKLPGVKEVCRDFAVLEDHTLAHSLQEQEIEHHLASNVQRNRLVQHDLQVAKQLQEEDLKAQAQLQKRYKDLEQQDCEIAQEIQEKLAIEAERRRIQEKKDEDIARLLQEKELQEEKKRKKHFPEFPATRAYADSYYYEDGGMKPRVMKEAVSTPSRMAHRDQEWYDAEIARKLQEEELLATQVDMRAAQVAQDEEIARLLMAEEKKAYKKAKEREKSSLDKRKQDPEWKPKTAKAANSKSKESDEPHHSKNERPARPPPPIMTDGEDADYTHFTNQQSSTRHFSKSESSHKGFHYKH
Sequence of UniProt Q8N5K1 (Q8N5K1 whole entry): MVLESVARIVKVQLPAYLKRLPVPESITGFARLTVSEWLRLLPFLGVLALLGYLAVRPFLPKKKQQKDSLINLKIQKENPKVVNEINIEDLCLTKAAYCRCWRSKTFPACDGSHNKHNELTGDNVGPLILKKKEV
Sequence of UniProt Q8WUA4 (Q8WUA4 whole entry): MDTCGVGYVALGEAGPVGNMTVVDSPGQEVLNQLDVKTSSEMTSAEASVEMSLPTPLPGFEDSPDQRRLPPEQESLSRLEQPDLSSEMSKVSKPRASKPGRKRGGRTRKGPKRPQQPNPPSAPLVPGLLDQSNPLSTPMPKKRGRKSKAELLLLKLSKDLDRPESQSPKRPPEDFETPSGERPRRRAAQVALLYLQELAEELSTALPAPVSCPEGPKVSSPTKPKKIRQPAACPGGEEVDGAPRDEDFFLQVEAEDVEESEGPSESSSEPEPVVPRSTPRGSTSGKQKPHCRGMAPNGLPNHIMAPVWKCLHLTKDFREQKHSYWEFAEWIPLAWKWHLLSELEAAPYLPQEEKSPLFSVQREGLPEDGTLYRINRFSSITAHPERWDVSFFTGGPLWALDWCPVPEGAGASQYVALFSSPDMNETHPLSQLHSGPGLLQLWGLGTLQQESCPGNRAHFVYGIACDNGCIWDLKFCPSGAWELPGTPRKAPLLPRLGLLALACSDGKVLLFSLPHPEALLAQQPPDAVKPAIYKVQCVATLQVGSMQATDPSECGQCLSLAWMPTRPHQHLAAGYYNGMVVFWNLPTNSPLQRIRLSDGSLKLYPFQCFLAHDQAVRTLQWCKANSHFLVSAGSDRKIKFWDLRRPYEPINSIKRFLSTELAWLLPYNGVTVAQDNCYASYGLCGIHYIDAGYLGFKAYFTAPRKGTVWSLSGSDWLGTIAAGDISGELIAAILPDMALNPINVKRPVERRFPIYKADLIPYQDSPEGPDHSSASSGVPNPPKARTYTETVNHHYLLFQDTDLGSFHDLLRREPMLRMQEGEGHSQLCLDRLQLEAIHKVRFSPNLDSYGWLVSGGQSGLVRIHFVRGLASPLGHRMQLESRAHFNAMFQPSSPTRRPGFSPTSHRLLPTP
Sequence of UniProt Q96B54 (Q96B54 whole entry, looked up): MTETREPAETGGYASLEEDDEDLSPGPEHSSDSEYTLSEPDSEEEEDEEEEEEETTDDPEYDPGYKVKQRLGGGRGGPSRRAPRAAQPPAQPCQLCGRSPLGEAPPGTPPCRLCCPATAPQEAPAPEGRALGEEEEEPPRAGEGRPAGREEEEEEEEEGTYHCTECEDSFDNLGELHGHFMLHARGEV
Sequence of UniProt Q86U28 (Q86U28 whole entry, looked up): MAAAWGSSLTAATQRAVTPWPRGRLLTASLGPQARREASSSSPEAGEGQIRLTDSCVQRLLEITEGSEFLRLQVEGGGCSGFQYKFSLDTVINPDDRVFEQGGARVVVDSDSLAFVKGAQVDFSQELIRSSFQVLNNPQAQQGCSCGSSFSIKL
Sequence of UniProt Q8NI27 (Q8NI27 whole entry, looked up): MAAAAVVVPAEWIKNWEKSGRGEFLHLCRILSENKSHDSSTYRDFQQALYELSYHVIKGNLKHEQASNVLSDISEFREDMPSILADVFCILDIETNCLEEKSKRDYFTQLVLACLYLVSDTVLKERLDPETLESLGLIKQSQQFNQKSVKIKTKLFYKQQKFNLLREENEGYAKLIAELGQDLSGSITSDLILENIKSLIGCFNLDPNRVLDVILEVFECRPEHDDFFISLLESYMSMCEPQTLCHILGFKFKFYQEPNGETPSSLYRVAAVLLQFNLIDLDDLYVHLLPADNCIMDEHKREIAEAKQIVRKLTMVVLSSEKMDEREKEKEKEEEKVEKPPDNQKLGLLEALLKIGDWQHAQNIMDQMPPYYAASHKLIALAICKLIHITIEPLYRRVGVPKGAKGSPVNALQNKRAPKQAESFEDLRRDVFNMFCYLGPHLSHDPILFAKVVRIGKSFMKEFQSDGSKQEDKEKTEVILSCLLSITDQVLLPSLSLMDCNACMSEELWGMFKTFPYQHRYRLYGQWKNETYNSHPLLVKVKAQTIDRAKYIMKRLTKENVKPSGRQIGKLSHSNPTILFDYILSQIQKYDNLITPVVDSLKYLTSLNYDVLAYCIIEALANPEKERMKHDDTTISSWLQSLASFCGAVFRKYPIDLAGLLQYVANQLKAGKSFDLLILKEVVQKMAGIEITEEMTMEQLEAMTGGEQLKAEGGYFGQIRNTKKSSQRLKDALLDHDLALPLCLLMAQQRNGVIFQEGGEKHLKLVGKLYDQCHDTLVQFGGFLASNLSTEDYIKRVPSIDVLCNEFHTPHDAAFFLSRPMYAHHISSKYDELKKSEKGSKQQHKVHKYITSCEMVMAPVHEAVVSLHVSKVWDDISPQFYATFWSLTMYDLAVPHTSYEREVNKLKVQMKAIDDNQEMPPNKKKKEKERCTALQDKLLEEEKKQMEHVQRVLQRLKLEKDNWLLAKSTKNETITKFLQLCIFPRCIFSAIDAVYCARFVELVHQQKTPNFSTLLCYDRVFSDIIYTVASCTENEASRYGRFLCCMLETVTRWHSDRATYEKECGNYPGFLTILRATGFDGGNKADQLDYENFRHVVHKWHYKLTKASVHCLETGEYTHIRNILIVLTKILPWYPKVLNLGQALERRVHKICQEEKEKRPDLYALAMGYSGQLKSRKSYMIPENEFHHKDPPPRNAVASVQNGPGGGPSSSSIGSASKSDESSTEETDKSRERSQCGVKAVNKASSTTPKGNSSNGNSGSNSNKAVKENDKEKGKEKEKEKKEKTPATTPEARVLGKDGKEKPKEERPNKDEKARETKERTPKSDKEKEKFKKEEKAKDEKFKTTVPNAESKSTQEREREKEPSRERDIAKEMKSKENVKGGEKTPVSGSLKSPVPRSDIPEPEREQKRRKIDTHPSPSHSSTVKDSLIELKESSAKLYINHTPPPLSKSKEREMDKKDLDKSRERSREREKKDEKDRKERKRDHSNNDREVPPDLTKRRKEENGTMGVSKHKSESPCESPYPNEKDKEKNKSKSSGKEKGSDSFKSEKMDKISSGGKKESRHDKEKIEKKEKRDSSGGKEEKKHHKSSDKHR
Sequence of UniProt Q9BQ67 (Q9BQ67 whole entry, looked up): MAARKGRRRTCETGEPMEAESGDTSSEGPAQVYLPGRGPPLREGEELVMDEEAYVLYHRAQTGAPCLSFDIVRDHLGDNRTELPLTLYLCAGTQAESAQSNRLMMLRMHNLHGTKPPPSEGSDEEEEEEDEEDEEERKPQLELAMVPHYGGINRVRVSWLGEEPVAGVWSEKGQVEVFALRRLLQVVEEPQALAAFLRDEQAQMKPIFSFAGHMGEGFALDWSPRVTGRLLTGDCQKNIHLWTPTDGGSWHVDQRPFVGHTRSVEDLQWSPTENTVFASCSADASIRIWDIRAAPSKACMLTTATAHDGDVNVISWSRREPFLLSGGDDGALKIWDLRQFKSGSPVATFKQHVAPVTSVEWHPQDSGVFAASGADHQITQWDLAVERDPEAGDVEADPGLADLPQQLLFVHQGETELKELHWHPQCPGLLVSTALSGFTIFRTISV

log2 ratio of iodoacetamide-alkyne labeling, active:
UniProt Q6PJG6_C228 1.06
LUZP1 C594 (UniProt Q86V48) 1.19
ISCA2 C144 (UniProt Q86U28) 1.59
PHIP C954 (UniProt Q8WWQ0) 1.46

log2 ratio of iodoacetamide-alkyne labeling, inactive:
YOD1 C97 (UniProt Q5VVQ6) 0.146
GRWD1 C299 (UniProt Q9BQ67) 0.364
KIAA2013 C185 (UniProt Q8IYS2) 0.14
UniProt Q7Z5K2_C251 0.11
CCDC50 C85 (UniProt Q8IVM0) 0.455
PNPLA6 C409 (UniProt Q8IY17) 0.4
SECISBP2L C544 (UniProt Q93073) 0.341
UniProt Q7Z2T5_C265 0.161
UniProt Q7RTV0_C11 -0.0735
PIK3R4 C899 (UniProt Q99570) 0.087
ZNF428 C93 (UniProt Q96B54) 0.191
CISD2 C92 (UniProt Q8N5K1) 0.0262
PARG C963 (UniProt Q86W56) 0.0715
SMARCC1 C164 (UniProt Q92922) 0.146
CPNE1 C53 (UniProt Q99829) -0.0731
RPL36AL C72 (UniProt Q969Q0) 0.0561
THOC2 C743 (UniProt Q8NI27) 0.442
UniProt Q7LBC6_C1212 0.571
TRUB1 C269 (UniProt Q8WWH5) 0.163
IRF2BP2 C40 (UniProt Q7Z5L9) 0.276
GTF3C2 C608 (UniProt Q8WUA4) 0.147
SETD7 C200 (UniProt Q8WTS6) 0.34
ANKHD1 C777 (UniProt Q8IWZ3) 0.251
PHF10 C134 (UniProt Q8WUB8) 0.0674
ATRIP C74 (UniProt Q8WXE1) 0.563
UniProt Q8WUQ7_C699 0.0859
UniProt Q9BPX6_C83 0.582
ATPAF1 C321 (UniProt Q5TC12) 0.464
IPO4 C350 (UniProt Q8TEX9) 0.564
UniProt Q8N1G2_C794 0.107
CAND1 C1153 (UniProt Q86VP6) 0.443
